Reference: PubChem BioAssay (Tox21)
Unmarked numbers belong to inactive results. Active and inactive are the calls of the source. The call rests on the fitted dose curve; in most records, active means well fitted curve in the direction sought with a large enough effect in the repeat runs; inconclusive means weak or mixed curves; inactive means flat fitted curve, though single readings scatter.

Test: qHTS assay to test for compound auto fluorescence at 535 nm (green) in HepG2 cells (AID 720675)
Conditions: green autofluorescence 485/535 nm, 1 h; series mostly up to 91.3 µM
Description: National Center for Advancing Translational Sciences [NCATS]
NIH Chemical Genomics Center [NCGC]
U.S. Environmental Protection Agency [EPA]
National Institutes of Environmental Health Sciences [NIEHS]
National Toxicology Program [NTP]
U.S. Food and Drug Administration [FDA]
Compound auto fluorescence often interferes with screening of the compound library against various biological targets and signaling pathways. Some of these compounds may have fluorophoric properties. Such properties may interfere with the assay outputs resulting in false positives and/or negatives. To decrease such complications and ensure the compound activities are relevant in terms of biological response, the Tox21 10K compound library was screened for auto fluorescence.
From the fluorophores used as reporter signals in our screening assays, the auto fluorescence equivalencies of compounds against three fluorophores have been evaluated: Triamterene, Fluorescein and Rose Bengal sodium for blue, green and red fluorescence, respectively. The fluorescence intensities were measured using Excitation/Emission wavelengths at 405/460nm, 485/535nm and 540/590nm for blue, green and red labels, respectively. This assay includes the green fluorescence data.
Tox21 Assay Protocol Summary:
2,000 HepG2 cells in 5 uL of culture medium (MEM containing 10% FBS) per well were dispensed into black wall/clear bottom 1536-well plates using a Multidrop Combi Dispenser (ThermoFisher Scientific, Waltham, MA). The assay plates were incubated overnight at 37 C to allow cell attachment to the well bottom, followed by the transfer of 23 nL compound or DMSO vehicle by a pintool work station (Kalypsys , San Diego, CA). After the assay plates were incubated for 1 hr at 37 C and 5% CO2, fluorescence intensities in the assay plates were measured by an Envision (PerkinElmer, Shelton, CT) plate reader using three labels for measuring blue, green and red fluorescence at […] 460, 535 and 590 nm respectively.
On the % scale 0 is the no-effect control and ±100 the full control effect.

Row | SMILES | outcome | fluorescence, % of fluorescein control
1 | CCCOC(=O)c1ccc(C(=O)OCCC)nc1 | inactive | 
2 | CC(CCc1ccc2c(c1)OCO2)NN (stereo not given) | inactive | 
3 | O=C(Nc1ccccc1)Nc1ccccc1 | inactive | 
4 | C1COCO1 | inactive | 
5 | CSc1ccc(Oc2ccc(S(N)(=O)=O)cc2CN(C)C)cc1C | inactive | 
6 | C=CC(C)=CCC=C(C)C | inactive | 
7 | CN(C)C(=O)Nc1ccc(Oc2ccc(Cl)cc2)cc1 | inactive | 
8 | CCC(C)(C)C1CCC(O)CC1 (stereo not given) | inactive | 
9 | CCCCC(=O)O[C@]1(C(=O)CO)CC[C@H]2[C@@H]3CCC4=CC(=O)CC[C@]4(C)[C@H]3[C@@H](O)C[C@@]21C | inactive | 
10 | C[C@@H]1C[C@H]2[C@@H]3CCC4=CC(=O)C=C[C@]4(C)[C@@]3(F)[C@@H](O)C[C@]2(C)[C@@]1(O)C(=O)CO | inactive | 
11 | CC(=O)OCC(=O)[C@@]12OC(C)(C)O[C@@H]1C[C@H]1[C@@H]3C[C@H](F)C4=CC(=O)C=C[C@]4(C)[C@@]3(F)[C@@H](O)C[C@@]12C |  | -0.0438% [at 18.6 µM]
12 | Cc1nccn1-c1ccc(Sc2cccc(C3(C(N)=O)CCOCC3)c2)cc1 | inactive | 
13 | CCc1c2c(nc3ccc(OC(=O)N4CCC(N5CCCCC5)CC4)cc13)-c1cc3c(c(=O)n1C2)COC(=O)[C@]3(O)CC | inactive | 
14 | CC1(C)C2=CCCC(C)(C)[C@]23CC[C@H]1C3 | inactive | 
15 | O=C(CCC1CCN(Cc2ccccc2)CC1)c1ccc2c(c1)NCCCC2 | inactive | 
16 | CN1C(=O)CC(C)(c2ccccc2)C1=O (stereo not given) | inactive | 
17 | CO[C@H]1O[C@H](CO)[C@@H](O)[C@H](O)[C@H]1O | inactive | 
18 | CC1C2CC(CC2C2CCCC(O)C2)C1(C)C (stereo not given) | inactive | 
19 | CCC(=O)Oc1ccc(/C(CC)=C(\CC)c2ccc(OC(=O)CC)cc2)cc1 | inactive | 
20 | O=C(O)c1cccnc1C(=O)O | inactive | 

Row | SMILES | outcome | fluorescence, % of fluorescein control
21 | Cc1occc1C(=O)Nc1ccc(C(=O)N2CCC(F)(F)/C(=C\C(=O)N3CCC(N4CCCCC4)CC3)c3ccccc32)cc1 | inactive | 
22 | O=S1OCCO1 | inactive | 
23 | O=C(CCCN1CCN(c2ccc(F)cc2)CC1)NC1c2ccccc2CSc2ccccc21 (stereo not given) | inactive | 
24 | CCCOC(=O)c1ccc(N)cc1 | inactive | 
25 | NC(=O)N(O)[C@@H]1C=C[C@H](Oc2cccc(Oc3ccc(F)cc3)c2)C1 | inactive | 
26 | C/C=C/C=C/CCCCCCCO | inactive | 
27 | CC1CN(c2cc3c(cc2F)c(=O)c(C(=O)O)cn3-c2ccc(F)cc2F)CCN1 (stereo not given) | inactive | 
28 | CC(=O)CC(c1ccc([N+](=O)[O-])cc1)c1c(O)c2ccccc2oc1=O (stereo not given) |  | 0.0036% [at 18.6 µM]
29 | CCCOCCOCCO | inactive | 
30 | Cc1nc2ccccc2s1 | inactive | 
31 | CN1CCN(c2c(F)cc3c(=O)c(C(=O)O)cn4c3c2OCN4C)CC1 | inactive | 
32 | Cc1ccc(Nc2nccc(N(C)c3ccc4c(C)n(C)nc4c3)n2)cc1S(N)(=O)=O | inactive | 
33 | CCCCN(CCCC)CCCOC(=O)c1ccc(N)cc1 |  | 0.038% [at 18.6 µM]
34 | NC(=O)Cn1c(=O)cc(CCN2CCN(c3nccc4sccc34)CC2)c2ccc(F)cc21 | inactive | 
35 | CCNC(=O)N1CCN(CCCC(c2ccc(F)cc2)c2ccc(F)cc2)CC1 | inactive | 
36 | CCOC(=N)CC(=O)OCC | inactive | 
37 | CCc1nn(CCCN2CCN(c3cccc(Cl)c3)CC2)c(=O)n1CCOc1ccccc1 | inactive | 
38 | Cc1ccc(S(=O)(=O)NC2CCCCC2)cc1 | inactive | 
39 | O=C(NCCCN1CCOCC1)c1ccc(Cl)cc1 | inactive | 
40 | Nc1nc(Cl)nc2c1ncn2[C@@H]1O[C@H](CO)[C@@H](O)[C@@H]1F | inactive | 
